The record followed here is PubChem BioAssay (NCI).

This is part of a sample that, as a whole, favours compounds with a hit. Of some 83,000 tested, about 20% had one in any assay.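 Values shown are percent growth following 48 h exposure of cells in 96-well plates to a single concentration of compound; below 10 was considered active.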 A number with no mark means an inactive call. Active and inactive are the calls of the source.

This experiment concerns HL-60(TB) leukemia. Briefly: NCI-60 one-dose screen, 48 h (100 = growth as untreated, 0 = no growth, -100 = all killed). The conditions noted are these: 10 µM unless noted.
Turning to `O=C(Nc1cccc2[nH]c(C(F)(F)F)nc12)c1ccc(Br)cc1F`, the growth was 22.4%. The value for `O=C(/C=C/c1ccc([N+](=O)[O-])cc1)c1ccc2c3c(cccc13)CC2` was 14.4%; that for `CC(C)(C)OC(=O)N1C=C/C(=C\Cn2cc(-c3ccccc3)nn2)CC1` was 75.7%. With `Fc1cccc(COc2ccc(Nc3ncnc4onc(-c5ccccc5)c34)cc2)c1` the figure was 7.34% (active). The value for `C[C@H](NC(=O)[C@@H]1CSSC[C@@H](NC(=O)Cc2nc3ccccc3cc2O)C(=O)NCC(=O)N1C)c1ccccc1` was 32.1%. Turning to `C=CCNc1ccc2c3c(cccc13)C(=O)N(N1C(=O)c3cccc4cccc(c34)C1=O)C2=O`, the growth was 102%. On to `CC(=O)Nc1c(Br)cc2c(c1Br)Cc1cc(Br)ccc1-2`, for which the growth was 98.5%.

As to `C=C1C(=O)O[C@H]2[C@H]1CC/C(COC(=O)NCc1c[nH]c3ccc(Cl)cc13)=C\CC[C@@]1(C)O[C@@H]21`, the growth is -32.9% (active). Consider `C=C1C(=O)O[C@H]2[C@H]1CC/C(COC(=O)NCCc1ccc(Br)cc1)=C\CC[C@@]1(C)O[C@@H]21`, for which the growth is -14% (active).

Turning to `CCCCC[C@H]1C/C=C2/C(=O)C=C[C@@H]2C/C=C\CCCC(=O)O1`, the growth is 4.48% (active). The value for `COC(=O)Nc1cccc(Cl)c1OC` was 103%. With `COc1cc(N2C(=O)c3nccnc3C2=O)cc(OC)c1OC` the figure was 90.3%; with `Cn1cccc1-c1nc2c3c(ccc2[nH]1)C(=O)c1ccccc1C3=O`, 82.3%.

Turning to `O=C(C[P+](c1ccccc1)(c1ccccc1)c1ccccc1)c1ccccc1`, the growth was 93.1%.
